Our source for the max response, outcome and Potency values is PubChem BioAssay (NCATS).

“And” between values parts separate entries of the source, which are not always exact repeats. Identical values can stand only once. Records with an inconclusive call do not appear. More than one record can exist for a structure, and the calls need not agree. The source made the active and inactive calls. The call rests on the fitted dose curve; in most records, active means well fitted curve in the direction sought with a large enough effect; inconclusive means small, poorly fitted or top-dose-only effect, or another doubt; inactive means no such curve, though single readings can be large; an effect the other way counts as inactive or inconclusive.

Test [1] concerns CRL-7250. The test can be described thus: Cytotoxic Profiling of Annotated Libraries Using Quantitative High-Throughput Screening (AID 1296008). Further: nearly all actives have a fitted effect of over 60% in size. On max response: on the % scale 0 is the no-effect control and ±100 the full control effect. Particulars: Five cell lines viability, CellTiter-Glo ATP luminescence, 48-72 h; max response: stronger effect = lower value. In outline: (§1)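 Cytotoxicity was measured as CellTiter-Glo ATP luminescence, read after 10 min at room temperature. Compound treatment of the cells lasted 48 or 72 hr at 37 degrees Celsius in a qHTS format.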
(ATP-based viability assays read luminescence as a measure of living cells.)

Test [2] relates to HEK293. Described as above. The note with it: Five cell lines viability, CellTiter-Glo ATP luminescence, 48-72 h; max response: stronger effect = lower value. In outline:
as §1

The subject of test [3] is HaCat. The test is described as above. The note with it: Five cell lines viability, CellTiter-Glo ATP luminescence, 48-72 h; max response: stronger effect = lower value. In outline:
as §1

For test [4], the system named is KB-3-1. The test is described as above. The note with it: Five cell lines viability, CellTiter-Glo ATP luminescence, 48-72 h; max response: stronger effect = lower value. Put shortly: as §1
Test [5] has as its system NIH3T3. Described as above. The note with it: Five cell lines viability, CellTiter-Glo ATP luminescence, 48-72 h; max response: stronger effect = lower value. In outline: as §1
In test [6] the test system is HEK293T. Kind of test: qHTS assay to identify novel small-molecules to repurpose for Merkel cell carcinoma treatment (AID 1296009). Further: nearly all actives have a fitted effect of over 60% in size. Particulars: MCC and control cell lines, CellTiter-Glo viability, 72 h; at 44.8 µM (top of the series) unless noted. Put shortly:
(§2)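 After compound transfer in DMSO, plates were kept 72 hr at 37 degree celsius. Luminescent ATP signal from CellTiter-Glo served as viability measure, normalized against DMSO and no-cell controls.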

Test [7] has as its system MCC-13. Described as above. The note with it: MCC and control cell lines, CellTiter-Glo viability, 72 h; series mostly up to 46 µM. Put shortly:
as §2

Test [8] concerns MCC-26. The test is described as above. The note with it: MCC and control cell lines, CellTiter-Glo viability, 72 h; series mostly up to 46 µM. In outline: as §2
Test [9] concerns MKL-1. The description is as above. Particulars: MCC and control cell lines, CellTiter-Glo viability, 72 h; series mostly up to 46 µM. In outline:
as §2

Test [10] has as its system MKL-2. Described as above. The note with it: MCC and control cell lines, CellTiter-Glo viability, 72 h; series mostly up to 46 µM. In outline: as §2
Test [11] concerns UISO. The test is described as above. Particulars: MCC and control cell lines, CellTiter-Glo viability, 72 h; series mostly up to 46 µM. In outline: as §2
The test system of test [12] is WaGa. Described as above. Particulars: MCC and control cell lines, CellTiter-Glo viability, 72 h; series mostly up to 46 µM. Put shortly:
as §2

The subject of test [13] is C33A. Kind of test: Primary qHTS to identify gynecologic anti-cancer compounds using libraries of approved drugs and bioactive compounds (AID 1345084). Further: nearly all actives have a fitted effect of over 55% in size. The note with it: Gynecologic cancer cell panel viability, ATPlite luminescence, 48 h; series mostly up to 57.5 µM. Put shortly: (§3)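 In this quantitative HTS, cell killing is estimated from loss of ATP-dependent luciferase light. Cells see five compound concentrations over a 48 h exposure.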

In test [14] the test system is CASKI. Described as above. The note with it: Gynecologic cancer cell panel viability, ATPlite luminescence, 48 h; series mostly up to 57.5 µM. Put shortly:
as §3

For test [15], the system named is Es-2. Described as above. Particulars: Gynecologic cancer cell panel viability, ATPlite luminescence, 48 h; series mostly up to 57.5 µM. In outline: as §3
Test [16] relates to TAB165. The test can be described thus: qHTS profiling for inhibitors of Plasmodium falciparum proliferation (AID 504749). Further: nearly all actives have a fitted effect of over 60% in size. The note with it: P. falciparum in erythrocytes, SYBR Green DNA, 72 h; series mostly up to 28.7 µM. In outline:
(§4)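 Three-day growth assay of blood-stage parasites in erythrocytes (0.3% parasitemia, 2.5% hematocrit) at 37 C, 5% CO2, quantified by SYBR Green DNA staining after overnight detergent lysis.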
A general note: qHTS replaces the single test concentration by a dilution series.

For test [17], the system named is W2. The test is described as above. The note with it: P. falciparum in erythrocytes, SYBR Green DNA, 72 h; series mostly up to 28.7 µM. Put shortly:
as §4

Test [18] relates to CAOV3. The test can be described thus: Primary qHTS to identify gynecologic anti-cancer compounds using libraries of approved drugs and bioactive compounds (AID 1345084). Further: nearly all actives have a fitted effect of over 55% in size. Particulars: Gynecologic cancer cell panel viability, ATPlite luminescence, 48 h; series mostly up to 57.5 µM. Put shortly:
as §3
Potency means the concentration at half of the fitted maximal effect.

`CCCC(=O)O[C@]1(C(=O)CO)CC[C@H]2[C@@H]3CCC4=CC(=O)CC[C@]4(C)[C@H]3[C@@H](O)C[C@@]21C`: the max response was -24.4% (inactive) in [1], -4.75% (inactive) in [3], 1.39% (inactive) in [4] and -4.28% (inactive) in [5]. For the same compound, the outcome in test [2] and in test [6] was inactive. The Potency result in [7], in test [8], in test [9], in test [10], in test [11] and in test [12] was “inactive” in each case. The Potency result in test [13], in test [14] and in test [15] was “inactive” throughout.
With `CCC(=O)c1c(O)cc(O)cc1O`, the Potency result in test [16], in test [17], in [7], in [8], in test [9] and in test [10] was “inactive” each time. Further, the Potency result in test [11], in [12], in test [13], in test [18], in test [14] and in test [15] was “inactive” throughout. Moreover, the max response in test [1] is 1.93% (inactive); in test [3], 3.62% (inactive); in [4], -16.9% (inactive); in [5] it was 0.801% (inactive). Further, the outcome in test [2] and in [6] was inactive.
`CCOc1ccc(NC(=O)CC(C)O)cc1` (configuration not stated): the Potency entry in test [16], in test [7], in test [8], in test [9], in test [10] and in [11] was “inactive” throughout. In addition, the Potency result in test [12], in test [13], in test [18], in test [14] and in test [15] was “inactive” each time. Also, the max response is -0.463% (inactive) in [1]; 2.44% (inactive) in test [2]; -5.23% (inactive) in test [3]; -22.8% (inactive) in test [4]; 4.45% (inactive) in test [5].
`C[C@@H]1C[C@H]2[C@@H]3C[C@H](F)C4=CC(=O)C(Cl)=C[C@]4(C)[C@@]3(F)[C@@H](O)C[C@]2(C)[C@@]1(O)C(=O)CO`: the max response is 2.77% (inactive) in test [3], 11.7% (inactive) in test [4] and -7.22% (inactive) in test [5]. Further, the Potency entry in test [7], in [8], in test [9], in test [10], in [11] and in test [12] was “inactive” in each case. Also, the Potency entry in test [13], in [14] and in [15] was “inactive” each time.
Regarding `O=C(Nc1ccc(Oc2ccc(Cl)cc2)c(Cl)c1)c1cc(I)cc(I)c1O`, the max response in test [1] is -12.5% (inactive); in test [3], 1.19% (inactive); in test [5] it was 0.252% (inactive). For the same compound, the Potency result in test [7], in test [8], in test [9], in [10], in [11] and in test [12] was “inactive” throughout. Also, the Potency entry in test [13], in [18], in [14] and in test [15] was “inactive” throughout.
On to `O=S1(=O)c2cccc3cccc(c23)N1CCCN1CCN(c2ccc(F)cc2)CC1`, for which the Potency result in test [16], in test [17], in test [7], in test [8], in [9] and in [11] was “inactive” each time. For the same compound, the Potency entry in [13], in test [14] and in [15] was “inactive” throughout. The max response was -0.344% (inactive) in test [3], -1.2% (inactive) in test [4] and -13.9% (inactive) in test [5].
On to `CCN(CC)CCOc1ccc(C(O)(Cc2ccc(Cl)cc2)c2ccc(C)cc2)cc1` (configuration not stated), for which the Potency is 10 µM (active) in test [16]; 6.01 µM (active) in test [17]; 9.44 µM (active) in test [2]; 16.4 µM (active) in test [4]; 7.5 µM (active) in test [10]; 18.8 µM (active) in test [12].
In the case of `OC[C@H]1O[C@@H](n2cnc3c(=S)nc[nH]c32)[C@H](O)[C@@H]1O`, the Potency in [2] was 4.73 µM (active); in test [3], 2.99 µM (active); in [5], 1.88 µM (active); in test [7] it was 2.11 µM (active); in test [12] it was 0.237 µM (active); in test [13], 7.94 µM (active). For the same compound, the Potency in [14] is 2.24 µM (active); in [15], 3.55 µM (active). The Potency result in test [8], in test [10] and in test [18] was “inactive” in each case.
Consider `Cc1ccc(O)c2ncccc12`, for which the max response in [1] was -10.3% (inactive); in [3] it was 2.26% (inactive); in [4], -5.97% (inactive). The Potency in test [9] is 15 µM (active); in test [10], 8.41 µM (active); in test [11], 11.9 µM (active). Besides, the Potency result in test [13], in test [18], in test [14] and in test [15] was “inactive” each time.
Regarding `O=C(N/N=C/c1ccccc1O)c1ccncc1`, the Potency in [16] was 5.62 µM (active); in test [17], 6.01 µM (active); in test [5], 16.8 µM (active); in test [8], 9.44 µM (active); in [9] it was 1.06 µM (active); in test [10], 0.75 µM (active). Further, the Potency is 0.75 µM (active) in [11] and 2.66 µM (active) in test [12]. The max response in [3] is -6.14% (inactive); in [4], 8.17% (inactive). The Potency entry in test [13] and in test [18] was “inactive” throughout.
Consider `C[C@]12CCC(=O)C=C1[C@@H]1C[C@@H]1[C@H]1[C@@H]3[C@@H]4C[C@@H]4[C@@]4(CCC(=O)O4)[C@@]3(C)CC[C@@H]12`, for which the call in test [1] was inactive. For the same compound, the results for the max response in test [3] and in [5] were -9.08% (inactive) and -5.26% (inactive), respectively. Also, the Potency result in [7], in test [8], in [9], in [10], in [18] and in test [14] was “inactive” throughout. Further, the Potency entry in [15] was “inactive”.
On to `CC(C)(C)CC(C)(C)c1ccc(OCCOCC[N+](C)(C)Cc2ccccc2)cc1`, for which the Potency was 3.16 µM (active) in [16]; 1.2 µM (active) in test [17]; 6.68 µM (active) and 8.2 µM (active) in test [2]; 20.6 µM (active) in test [4]; 1.06 µM (active) in test [9]; 0.944 µM (active) in test [10]. Also, the Potency was 8.41 µM (active) in [11]; 1.5 µM (active) in test [12]; 25.1 µM (active) and inactive in test [18]; 10 µM (active) in test [14]. Further, in test [5], the max response is -27.5% (inactive). Also, the Potency entry in test [7] and in test [15] was “inactive” each time.
`CC(=O)Oc1ccc2c(c1)CC[C@@H]1[C@@H]2CC[C@]2(C)[C@@H](O)CC[C@@H]12`: the max response in [1] was -2.1% (inactive); in test [3] it was -1.57% (inactive); in [5], 2.78% (inactive). Also, the Potency result in [7], in test [8], in [13], in test [18], in test [14] and in [15] was “inactive” in each case.
For `CC(=O)OCC(=O)[C@@]1(OC(C)=O)[C@@H](C)C[C@H]2[C@@H]3C[C@H](F)C4=CC(=O)C=C[C@]4(C)[C@@]3(F)[C@@H](O)C[C@@]21C`, the Potency result in test [16], in test [7], in [8], in test [9], in test [10] and in test [11] was “inactive” in each case. Besides, the Potency entry in [12], in test [13], in test [18], in test [14] and in [15] was “inactive” in each case. For the same compound, the Potency in test [17] was 6.01 µM (active). For the same compound, in [1], the outcome was inactive. Also, the results for the max response in test [4] and in test [5] were 6.89% (inactive) and -5% (inactive), respectively.
